Measured values: ChEMBL document CHEMBL1201862, “PubChem BioAssay data set” (2004)
In all, about 55,000 sequences went through this assay and about 5,800 (11%) were called active. Rule as the data show it: active = GI50 up to about 1.1 µM and inactive = higher. Many of the other results were omitted from the sample, so actives are more common in it than they were. Measured potencies and affinities stand elsewhere.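 Cells were grown in 96-well plates and exposed to each compound for 48 hours at five concentrations; endpoints were interpolated linearly between bracketing concentrations, or set to the highest concentration if not reached. Here, GI50 denotes the concentration required for 50% inhibition of growth.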

test system: CCRF-CEM; assay: NCI tumour cell line growth inhibition, 48 h

“[Bis(aminomethyl)pentamethylenesilane]dichloropaltinum(II), CHEMBL2146202” was tested. Which GI50 did it give?
Its GI50 is 202 nM.

Which GI50 does the source give for “[Bis(aminomethyl)tetramethylenesilane]dichloropaltinum(II), CHEMBL2146205” here?
The GI50 was 1560 nM.

How did the GI50 turn out when “[Bis(aminomethyl)dimethylsilane]dichloroplatinum (II), CHEMBL2146201” was run?
The GI50 was 3660 nM.

With “[Bis(aminomethyl)diethylsilane]tetrachloroplatinum(IV), CHEMBL2146203” as the substance, how does the GI50 read?
Its GI50 is 283 nM.

Which GI50 does the source give for “mu-(1,7-nanodiamine-N,N')bis-(cis-aminedichloroplatimum (II)), CHEMBL2146215” here?
The GI50 was 925 nM.

“[Bis(aminomethyl)pentamethylenesilane]tetrachloropaltinum(IV), CHEMBL2146204” was tested. Which GI50 did it give?
The GI50 was 95.3 nM.

“ACRIFLAVINE HYDROCHLORIDE, CHEMBL5219995” was tested. Which GI50 did it give?
The GI50 was 233 nM.

With CISPLATIN, CHEMBL11359 as the substance, how does the GI50 read?
The GI50 was 1120 nM.

How did the GI50 turn out when “[Bis(aminomethyl)ethylmethylsilane]tetrachloroplatinum(IV), CHEMBL2146192” was run?
The GI50 was 381 nM.

“[Bis(aminomethyl)tetramethylenesilane]tetrachloropaltinum(IV), CHEMBL2146189” was tested. Which GI50 did it give?
Its GI50 is 246 nM.

Which GI50 does the source give for “[Bis(aminomethyl)dimethylsilane]tetrachloroplatinum(IV), CHEMBL2146190” here?
Its GI50 is 805 nM.

Which GI50 does the source give for “cis-Bis[[(trimethylsilyl)methyl]amino]tetrachloroplatinum(IV), CHEMBL2146191” here?
Its GI50 is 1230 nM.
